# Reference: the supplement of paper PMC6555819
# Assays:
# Experiment in all cases: PBM binding z-score (relative to random genomic background probes); higher = stronger binding; sequences stand for … in GC…GCGATTGACAGCGTAGAATGAAGG
# [1] = test system: FXR:RXRa (NR concentration 270 nM, RXRa partner concentration 90 nM)
# Summary of the method: (§1)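 On custom Agilent 4×180K arrays, double-stranded probes with 34-nt variable regions carried direct-repeat seeds, single-nucleotide variants, half-site ablations or random human genomic background. Ligand-free nuclear receptor dimers were applied for 1 h, and binding was read with antibodies against each partner (one per run). Binding z-scores come from regression-normalized fluorescence, with the random background probes as reference.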
# [2] = test system: LXRa:RXRa (NR concentration 270 nM, RXRa partner concentration 90 nM)
# Summary of the method: as §1
# [3] = test system: LXRa homodimer (NR concentration 270 nM)
# Summary of the method: as §1
# [4] = test system: LXRb:RXRa (NR concentration 270 nM, RXRa partner concentration 90 nM)
# Summary of the method: as §1
# [5] = test system: LXRb homodimer (NR concentration 270 nM)
# Summary of the method: as §1
# [6] = test system: PPARa:RXRa (NR concentration 270 nM, RXRa partner concentration 90 nM)
# Summary of the method: as §1
# [7] = test system: PPARg:RXRa (NR concentration 180 nM, RXRa partner concentration 90 nM)
# Summary of the method: as §1
# [8] = test system: PPARg:RXRa 270nM:90nM, anti-RXR (NR concentration 270 nM, RXRa partner concentration 90 nM)
# Summary of the method: as §1
# [9] = test system: PPARg:RXRa 30nM:10nM, anti-RXR (NR concentration 30 nM, RXRa partner concentration 10 nM)
# Summary of the method: as §1
# [10] = test system: PPARg:RXRa 90nM:30nM, anti-RXR (NR concentration 90 nM, RXRa partner concentration 30 nM)
# Summary of the method: as §1
# [11] = test system: PPARg:RXRa DBDmut IVT, anti-RXR (DBD mutation: RXRa K156A/R161A, NR concentration 270 nM, RXRa partner concentration 90 nM)
# Summary of the method: as §1
# [12] = test system: PPARg:RXRa IVT, anti-PPARg (NR concentration 270 nM, RXRa partner concentration 90 nM)
# Summary of the method: as §1
# [13] = test system: PPARg DBDmut:RXRa IVT, anti-PPARg (DBD mutation: PPARg1 K132A/R137A, NR concentration 270 nM, RXRa partner concentration 90 nM)
# Summary of the method: as §1
# [14] = test system: PPARg DBDmut IVT, anti-PPARg (DBD mutation: PPARg1 K132A/R137A, NR concentration 270 nM)
# Summary of the method: as §1
# [15] = test system: PPARg homodimer (NR concentration 180 nM)
# Summary of the method: as §1
# [16] = test system: PXR:RXRa (NR concentration 270 nM, RXRa partner concentration 90 nM)
# Summary of the method: as §1
# [17] = test system: PXR homodimer (NR concentration 270 nM)
# Summary of the method: as §1
# [18] = test system: RARa:RXR (NR concentration 270 nM, RXRa partner concentration 90 nM)
# Summary of the method: as §1
# [19] = test system: RARa homodimer (NR concentration 270 nM)
# Summary of the method: as §1
# [20] = test system: RARb:RXRa (NR concentration 270 nM, RXRa partner concentration 90 nM)
# Summary of the method: as §1
Sequence,PBM binding z-score [1],PBM binding z-score [2],PBM binding z-score [3],PBM binding z-score [4],PBM binding z-score [5],PBM binding z-score [6],PBM binding z-score [7],PBM binding z-score [8],PBM binding z-score [9],PBM binding z-score [10],PBM binding z-score [11],PBM binding z-score [12],PBM binding z-score [13],PBM binding z-score [14],PBM binding z-score [15],PBM binding z-score [16],PBM binding z-score [17],PBM binding z-score [18],PBM binding z-score [19],PBM binding z-score [20]
ACTATTAGTTGACTTAGCGCAACCGATACGACGC,-0.246,-0.156,0.033,-0.0894,0.667,-0.285,0.811,0.137,0.148,0.0233,0.0649,0.107,1.97,1.39,-0.0684,-0.103,0.0644,-0.262,0.57,0.104
TAGCCTAGGCCATTGGGCCAGTATAGTACGCATC,-0.681,-0.881,-0.612,-0.883,-1.27,-1.09,0.237,-0.512,-0.597,-0.438,-0.378,0.553,-1.56,-0.875,-1.33,-0.947,-0.712,-0.936,-0.489,0.356
TAGCCTAGGTCATGGTCCAGTATACCACGCGAAC,3.98,3.17,0.367,2.57,-0.0302,3.96,3.3,3.12,0.835,1.94,2,3.39,0.0262,-0.185,0.886,1.64,-0.02,2.35,-0.386,3.78
AGTCAAAGTCCATCTAGGTAACGTAAGATATGCT,0.0265,-0.375,0.0157,-0.0801,-0.0793,0.13,0.685,0.325,0.277,0.00564,0.353,2.15,1.24,0.675,-0.173,-0.246,0.131,0.0232,0.0654,1.37
TCTAGCAGGCTAGAGGGTCACTCAAGAGGTACGG,1.01,0.938,-0.529,0.868,-1.08,2.4,1.05,2,1.9,1.98,0.497,0.41,-0.174,-0.574,0.731,1.48,-0.354,2.02,-0.017,1.93
TCGAGTAGGTTAATCGGGGCATTCAGCCAACATA,0.0036,0.53,-0.187,0.859,-0.245,1.72,0.726,1.54,1.04,1.31,3.25,3.08,0.341,-0.256,0.811,0.519,-0.134,0.933,-0.986,0.81
CCAACTAGGTCACCGGAAGGTCAAAGTCCGCATG,6.49,5.96,5.35,5.35,1.43,5.81,9.14,7.51,5.79,6.94,8.42,8.36,0.902,1.2,9.32,6.17,2.46,7.7,4.05,5.15
CAAACTAGGTCACAGAGGTCACAGTCCGTGCGTA,6.73,6.02,6.09,5.37,1.35,6.43,10.1,8.04,6.43,8.12,8.75,9.01,2.8,2.69,5.83,6.57,9.23,7.15,2.78,5.35
CCTTAAGGGTCACTGACAGGTTATAGCATTTGGA,7.39,5.66,0.887,5.01,0.447,6.24,6.29,6.19,2.45,4.77,3.94,4.19,0.865,0.0136,3.85,4.69,0.0863,5.85,1.33,5.18
CCTGCTAGGTCAGGGTCAGCTAATCTACAGTATG,3.6,2.42,-0.231,2.55,-0.944,3.92,2.82,3,0.682,1.83,3.18,3.55,-0.395,-0.875,0.967,2.73,-0.26,3.48,0.175,4.42
CCTAGCAGGCCAGGGTCACTCTAGCATTTCGCTT,1.58,1.43,-0.629,1.71,-0.953,2.59,0.377,1.19,-0.703,-0.00564,0.274,0.7,-1.19,-1.73,0.937,2.39,-0.295,3.03,-0.305,2.52
GCTGCTAGGTCAGGTTGGTCAGCTGACGGGTACG,1.19,0.902,-0.423,0.356,-0.106,1.26,0.207,1.04,-0.528,0.514,2.92,2.16,0.00411,-0.207,1.24,0.407,-0.471,0.946,-0.516,3.17
CCAGACAGGTGAGCAGGTAACTCAGCCTCGATTA,-0.268,0.0871,-0.134,0.00402,-0.328,0.272,0.174,-0.00169,-0.644,-0.464,1.15,0.619,-0.93,-1.41,0.319,-0.31,0.22,-0.516,0.0182,0.568
ATCTCTAGGTAACCAAGTTCAGAGAATGCCGAAC,0.204,0.722,0.915,0.628,0.739,1.2,0.721,0.986,-0.0566,0.52,3.4,2.88,1.18,0.83,0.879,2.15,1.71,0.548,0.605,1.22
ACTATTAGTTGATACGAGGGCAACCGATAGGTTG,0.829,0.48,0.407,0.266,0.576,0.327,0.752,0.283,0.308,0.272,0.641,1.17,1.01,1.4,0.764,1.34,0.799,0.922,0.828,1.28
CCTATTATTTGACCATAAGGGCAACCGAAGCTCG,1.29,0.777,1.8,1.02,1.25,0.882,0.551,0.728,0.155,0.461,0.801,1.15,0.688,1.57,3.21,0.9,2.77,1.05,4.4,1.64
ATACGAAGGTGATCGTGAGGTCGTTGATACTAAC,1.79,1.18,0.283,0.729,-0.403,1.47,0.5,0.532,0.382,0.531,0.525,0.827,0.418,-0.452,0.589,2.82,1.23,2,0.134,1.29
CCTTACGGGTCACTGACAGGTTATAGTATTTGGA,5.25,4.01,0.456,3.4,0.163,4.95,4.75,4.34,1.8,2.96,3.44,3.9,0.845,0.452,2.3,3.46,0.317,4.47,0.728,3.93
GCTAGCAGGCCATTTGGTTCACTCAATGACGGGC,-0.456,-0.57,-0.84,-0.649,-0.937,-0.204,0.226,-0.536,-0.633,-0.582,1.03,-0.11,-0.667,-0.975,-0.906,-0.151,0.221,-0.572,-0.886,0.187
CCGAGTAGGTTATAGGGCATTCAGGCAACGGTGA,0.59,0.988,0.388,0.765,-0.185,3.47,6.04,6.43,4.96,6.5,3.99,4.27,0.108,-0.169,1.05,0.219,-0.129,0.863,0.46,1.24
TCTTGTAGATCAGCATGTTAAGAAAGCTGGCCAA,0.0411,0.107,-0.479,0.0271,-0.503,0.231,-0.371,1.52,2.44,2.19,1.61,-0.0359,-0.2,0.837,-0.198,0.127,-0.264,0.0601,-0.0517,-0.19
TCATATAGGTAATACAGGAGAAAGTCGGCATCTA,0.853,1.01,0.161,0.676,0.172,1.07,1.23,2.37,3.96,2.81,4.09,2.1,1.79,0.92,0.788,0.627,0.0379,0.706,1.13,0.369
TCTTGTAGATAAATAGAGGTTAAGAAAGTGCGCT,1.41,3.4,1.55,1.9,0.214,1.73,0.624,1.83,2.94,2.84,2.53,0.875,1.18,0.956,0.0767,2.77,0.529,1.8,1.33,0.915
ATCTCTAGGTAAAGATAGTTAAGTGAATGCAAAT,-0.0331,0.0561,-0.0773,0.142,0.643,-0.0582,0.771,0.421,0.415,0.236,1.79,1.42,0.229,1.6,0.449,-0.33,0.0795,-0.0694,0.927,-0.0166
TCTTGTAGATCAAGCAGGTTAAGCAAGCCTGAGT,0.175,0.151,-0.473,0.104,-0.672,0.618,-0.429,1.09,2.44,1.39,1.65,0.529,-0.37,-0.0257,-0.443,0.0788,-0.00179,0.628,-0.655,0.278
TCTTGTAGATCTAGCAGGTTAAGAAAGCCTGAGT,0.335,0.398,-0.285,0.453,-0.499,0.695,-0.571,1.22,2.48,1.86,1.5,0.0743,0.126,0.6,-0.214,0.527,0.101,0.57,0.175,0.0972
